# Data from PubChem BioAssay (EPA / NIEHS).
# Records with an inconclusive call do not appear. Activity calls are given as the source filed them. The calls were made as follows: active = hit-call score of the fitted dose curve at least 0.9, where 1 is the maximum; inconclusive = response in the unintended direction; inactive = score below 0.9.
# Legend:
# [1] = target: human Dual Specificity Protein Phosphatase 3 (DUSP3), DUSP3 (gene 1845) (UniProt P51452); test: NVS_ENZ_hDUSP3: NovaScreen (NVS) Enzymatic Assay for human Dual Specificity Protein Phosphatase 3 (DUSP3) (AID 2283152);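 also: phosphatase activity of recombinant human DUSP3 on a fluorogenic substrate without cells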
# Procedure, shortened: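 Cell-free fluorescence-intensity enzyme activity assay with recombinant protein and substrate; loss of signal fitted relative to DMSO baseline. Primary screen in duplicate at 25 uM, actives then run in concentration series; measured 0 h after dosing.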
# [2] = target: human Elastase, ELANE (gene 1991) (UniProt P08246); test: NVS_ENZ_hElastase: NovaScreen (NVS) Enzymatic Assay for human Elastase (AID 2283153)
# Description: NVS_ENZ_hElastase is a biochemical, single-readout assay that uses extracted gene-proteins from Human neutrophils in a cell-free assay. Measurements were taken 1.5 hours after chemical dosing in a 96-well plate.NVS_ENZ_hElastase is one of one assay component(s) measured or calculated from the NVS_ENZ_hElastase assay. It is designed to make measurements of enzyme activity, a form of enzyme reporter, as detected with absorbance signals by Spectrophotometry technology.Data from the assay component NVS_ENZ_hElastase was analyzed into 1 assay endpoint. This assay endpoint, NVS_ENZ_hElastase, was analyzed in the positive analysis fitting direction relative to DMSO as the negative control and baseline of activity. Using a type of enzyme reporter, loss-of-signal activity can be used to understand changes in the enzymatic activity as they relate to the gene ELANE. Furthermore, this assay endpoint can be referred to as a primary readout, because this assay has produced multiple assay endpoints where this one serves a enzymatic activity function. To generalize the intended target to other relatable targets, this assay endpoint is annotated to the protease intended target family, where the subfamily is serine protease.
# Binding assays used specific radioligands (tritiated, iodinated) with non-radioactive competitive displacement ligands in agonist or antagonist protocols (as indicated) and various reference compounds and inhibitors to titrate specific binding to receptors and transporters. Most enzyme assays (CYPs, kinases, phosphatases, proteases, HDACs) used recombinant protein and specific substrates (fluorescence mostly, some colorimetric and radioactive) and inhibitors, followed by a biochemical separation of substrate and product. All assays for the biochemical HTS were initially run in duplicate at a single concentration (10 uM for CYP450 assays and 25 uM for all others). Assay-chemical combinations meeting a pre-defined threshold (e.g., 30% inhibition and other criteria defined below) were then run in singleton concentration-response format with maximum concentration of 20 uM for CYPs and 50 uM for all others. Each assay was run with positive and negative controls, and concurrent controls on every plate. The follow-up (secondary) screen tested active chemical-pairs in concentration series, as well as a few additional assays not tested in the primary screen, some selected negative inactives, and several cases re-run in the concentration series for confirmatory purposes.
# [3] = target: human AKT serine/threonine Kinase 2 (AKT2), AKT2 (gene 208) (UniProt P31751); test: NVS_ENZ_hAKT2: NovaScreen (NVS) Enzymatic Assay for human AKT serine/threonine Kinase 2 (AKT2) (AID 2283141)
# Procedure, shortened: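 Cell-free fluorescence/electrophoretic mobility shift readout of recombinant human AKT2 activity, 1 h after chemical dosing. Duplicate primary screen at 25 uM, then singleton concentration-response up to 50 uM; loss of signal versus DMSO baseline.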
# [4] = target: human Colony Stimulating Factor 1 Receptor (CSF1R), CSF1R (gene 1436) (UniProt P07333); test: NVS_ENZ_hCSF1R: NovaScreen (NVS) Enzymatic Assay for human Colony Stimulating Factor 1 Receptor (CSF1R) (AID 2283150)
# Procedure, shortened: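 Compounds screened in duplicate at 25 uM, then concentration-response (top 50 uM) for those passing threshold such as 30% inhibition; recombinant CSF1R activity measured 1 h post-dosing via fluorescent substrate/product mobility-shift separation, loss of signal versus DMSO.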
# [5] = target: human Esterase Plasma (ES), BCHE (gene 590) (UniProt P06276); test: NVS_ENZ_hES: NovaScreen (NVS) Enzymatic Assay for human Esterase Plasma (ES) (AID 2283157)
# Procedure, shortened: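 Screening ran at 25 uM in duplicate, followed by singleton concentration series reaching 50 uM for actives. Human plasma protein, colorimetric detection, 0.25 h exposure, DMSO negative control.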
# [6] = target: human Casein Kinase 1-delta (CK1D), CSNK1D (gene 1453) (UniProt P48730); test: NVS_ENZ_hCK1D: NovaScreen (NVS) Enzymatic Assay for human Casein Kinase 1-delta (CK1D) (AID 2283148)
# Procedure, shortened: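 Recombinant human CK1-delta, cell-free; fluorescent substrate with electrophoretic mobility-shift separation of product, read 1 h after dosing. Single 25 uM duplicate screen, then concentration-response up to 50 uM; loss of signal vs DMSO.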
# [7] = target: human Ephrin type-A Receptor 1 (EphA1), EPHA1 (gene 2041) (UniProt P21709); test: NVS_ENZ_hEphA1: NovaScreen (NVS) Enzymatic Assay for human Ephrin type-A Receptor 1 (EphA1) (AID 2283158);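 also: activity is signal loss versus DMSO meaning EphA1 kinase inhibition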
# Procedure, shortened: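 Cell-free kinase activity with recombinant protein, 1 hour after dosing; product separated by electrophoretic mobility shift, fluorescence read. Primary screen at 25 uM in duplicate; hits run as concentration-response up to 50 uM, relative to DMSO.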
# [8] = target: human Caspase 8 (CASP8), CASP8 (gene 841) (UniProt Q14790); test: NVS_ENZ_hCASP8: NovaScreen (NVS) Enzymatic Assay for human Caspase 8 (CASP8) (AID 2283146)
# Procedure, shortened: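 The primary screen tested compounds in duplicate at a single 25 uM concentration, with actives followed up in concentration series. Activity of recombinant (E. coli) protease was measured by fluorescence 1 h post-dose, as signal loss against DMSO.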
# CDK2 (gene 1017) = CDK2 (gene 1017) (UniProt P24941); test: NVS_ENZ_hCDK2: NovaScreen (NVS) Enzymatic Assay for human Cyclin-Cependent Kinase 2 (CDK2) (AID 2283144)
# Procedure, shortened: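 Compounds screened in duplicate at 25 uM, then in singleton concentration-response to a maximum of 50 uM, against recombinant CDK2; kinase activity read 1 hr after dosing by fluorescence with mobility-shift separation of substrate and product.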
# [9] = target: human Caspase 4 (CASP4), CASP4 (gene 837) (UniProt P49662); test: NVS_ENZ_hCASP4: NovaScreen (NVS) Enzymatic Assay for human Caspase 4 (CASP4) (AID 2283143)
# Description: NVS_ENZ_hCASP4 is a biochemical, single-readout assay that uses extracted gene-proteins from E. coli in a cell-free assay. Measurements were taken 2 hours after chemical dosing in a 96-well plate.NVS_ENZ_hCASP4 is one of one assay component(s) measured or calculated from the NVS_ENZ_hCASP4 assay. It is designed to make measurements of enzyme activity, a form of enzyme reporter, as detected with fluorescence intensity signals by Fluorescence technology.Data from the assay component NVS_ENZ_hCASP4 was analyzed into 1 assay endpoint. This assay endpoint, NVS_ENZ_hCASP4, was analyzed in the positive analysis fitting direction relative to DMSO as the negative control and baseline of activity. Using a type of enzyme reporter, loss-of-signal activity can be used to understand changes in the enzymatic activity as they relate to the gene CASP4. Furthermore, this assay endpoint can be referred to as a primary readout, because this assay has produced multiple assay endpoints where this one serves a enzymatic activity function. To generalize the intended target to other relatable targets, this assay endpoint is annotated to the protease intended target family, where the subfamily is cysteine protease. […]
# human Casein Kinase 1-delta (CK1D), CSNK1D (gene 1453), sequence (P48730 whole entry, looked up): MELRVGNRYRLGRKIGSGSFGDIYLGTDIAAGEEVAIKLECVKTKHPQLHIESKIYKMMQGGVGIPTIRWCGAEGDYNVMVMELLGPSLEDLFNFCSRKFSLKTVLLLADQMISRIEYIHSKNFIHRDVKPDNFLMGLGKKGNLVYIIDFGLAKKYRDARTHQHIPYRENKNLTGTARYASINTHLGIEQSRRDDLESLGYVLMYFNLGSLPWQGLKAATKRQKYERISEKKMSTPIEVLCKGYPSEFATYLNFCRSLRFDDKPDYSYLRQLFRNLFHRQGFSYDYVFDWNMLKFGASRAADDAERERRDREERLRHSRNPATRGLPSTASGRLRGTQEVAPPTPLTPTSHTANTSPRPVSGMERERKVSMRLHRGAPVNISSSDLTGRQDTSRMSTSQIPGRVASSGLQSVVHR
# human Ephrin type-A Receptor 1 (EphA1), EPHA1 (gene 2041), sequence (P21709 whole entry, looked up): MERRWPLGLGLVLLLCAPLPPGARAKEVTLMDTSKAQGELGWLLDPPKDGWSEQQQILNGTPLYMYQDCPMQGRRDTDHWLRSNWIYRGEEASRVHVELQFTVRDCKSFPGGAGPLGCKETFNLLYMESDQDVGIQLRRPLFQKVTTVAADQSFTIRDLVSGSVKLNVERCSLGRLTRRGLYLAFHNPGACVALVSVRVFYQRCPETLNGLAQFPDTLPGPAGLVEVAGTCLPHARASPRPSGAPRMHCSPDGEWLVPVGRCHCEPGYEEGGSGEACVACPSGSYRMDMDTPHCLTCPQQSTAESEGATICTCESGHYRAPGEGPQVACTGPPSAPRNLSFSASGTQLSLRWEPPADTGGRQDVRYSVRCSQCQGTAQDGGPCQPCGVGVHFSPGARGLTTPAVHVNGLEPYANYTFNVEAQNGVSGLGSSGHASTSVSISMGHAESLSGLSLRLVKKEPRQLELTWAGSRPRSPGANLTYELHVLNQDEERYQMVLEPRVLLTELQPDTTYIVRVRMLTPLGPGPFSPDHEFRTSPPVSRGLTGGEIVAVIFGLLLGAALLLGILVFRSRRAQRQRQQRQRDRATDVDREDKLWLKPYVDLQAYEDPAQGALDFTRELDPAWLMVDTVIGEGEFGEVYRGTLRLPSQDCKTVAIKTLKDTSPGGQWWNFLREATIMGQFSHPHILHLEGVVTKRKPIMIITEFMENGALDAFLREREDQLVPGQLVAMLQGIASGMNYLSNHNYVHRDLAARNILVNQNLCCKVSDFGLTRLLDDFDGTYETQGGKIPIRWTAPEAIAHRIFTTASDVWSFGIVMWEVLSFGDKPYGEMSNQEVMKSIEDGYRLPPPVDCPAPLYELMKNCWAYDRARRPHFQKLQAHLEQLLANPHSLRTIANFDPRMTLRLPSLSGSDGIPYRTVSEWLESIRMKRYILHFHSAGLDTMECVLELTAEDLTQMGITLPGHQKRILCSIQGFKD
# human Dual Specificity Protein Phosphatase 3 (DUSP3), DUSP3 (gene 1845), sequence (P51452 whole entry, looked up): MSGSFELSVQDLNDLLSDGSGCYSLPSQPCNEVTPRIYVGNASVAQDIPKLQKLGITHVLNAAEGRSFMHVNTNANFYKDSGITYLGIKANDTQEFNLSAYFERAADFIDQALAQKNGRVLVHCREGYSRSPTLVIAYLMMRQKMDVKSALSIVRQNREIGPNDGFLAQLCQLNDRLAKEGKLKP
# human Caspase 8 (CASP8), CASP8 (gene 841), sequence (Q14790 whole entry, looked up): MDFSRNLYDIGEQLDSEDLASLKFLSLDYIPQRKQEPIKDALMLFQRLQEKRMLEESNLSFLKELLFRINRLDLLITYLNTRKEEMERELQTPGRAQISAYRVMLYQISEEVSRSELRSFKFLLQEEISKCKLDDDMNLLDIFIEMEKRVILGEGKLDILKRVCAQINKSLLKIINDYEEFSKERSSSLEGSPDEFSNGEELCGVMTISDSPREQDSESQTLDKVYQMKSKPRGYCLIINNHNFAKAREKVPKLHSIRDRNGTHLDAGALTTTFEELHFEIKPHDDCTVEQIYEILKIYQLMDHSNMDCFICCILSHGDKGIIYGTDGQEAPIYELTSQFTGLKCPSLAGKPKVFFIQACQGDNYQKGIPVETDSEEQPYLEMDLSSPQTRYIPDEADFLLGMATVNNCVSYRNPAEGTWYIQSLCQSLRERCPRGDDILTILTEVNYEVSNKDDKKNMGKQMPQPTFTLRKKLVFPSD
# human Esterase Plasma (ES), BCHE (gene 590), sequence (P06276 whole entry, looked up): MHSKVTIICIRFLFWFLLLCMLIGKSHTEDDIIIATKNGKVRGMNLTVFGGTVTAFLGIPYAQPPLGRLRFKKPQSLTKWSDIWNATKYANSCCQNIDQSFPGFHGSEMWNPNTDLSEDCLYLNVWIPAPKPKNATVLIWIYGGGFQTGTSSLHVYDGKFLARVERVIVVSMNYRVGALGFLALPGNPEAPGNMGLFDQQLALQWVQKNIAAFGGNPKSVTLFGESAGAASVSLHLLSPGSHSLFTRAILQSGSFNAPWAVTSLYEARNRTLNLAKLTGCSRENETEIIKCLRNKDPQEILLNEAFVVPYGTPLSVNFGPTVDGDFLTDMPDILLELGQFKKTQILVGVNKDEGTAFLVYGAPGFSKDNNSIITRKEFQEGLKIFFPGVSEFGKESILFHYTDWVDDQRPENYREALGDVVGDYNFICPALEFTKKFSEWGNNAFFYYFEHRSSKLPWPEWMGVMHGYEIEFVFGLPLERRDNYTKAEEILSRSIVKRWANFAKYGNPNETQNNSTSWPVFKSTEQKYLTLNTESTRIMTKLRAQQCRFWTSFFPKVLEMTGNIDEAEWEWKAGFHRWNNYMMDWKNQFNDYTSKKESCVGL
# human Colony Stimulating Factor 1 Receptor (CSF1R), CSF1R (gene 1436), sequence (P07333 whole entry, looked up): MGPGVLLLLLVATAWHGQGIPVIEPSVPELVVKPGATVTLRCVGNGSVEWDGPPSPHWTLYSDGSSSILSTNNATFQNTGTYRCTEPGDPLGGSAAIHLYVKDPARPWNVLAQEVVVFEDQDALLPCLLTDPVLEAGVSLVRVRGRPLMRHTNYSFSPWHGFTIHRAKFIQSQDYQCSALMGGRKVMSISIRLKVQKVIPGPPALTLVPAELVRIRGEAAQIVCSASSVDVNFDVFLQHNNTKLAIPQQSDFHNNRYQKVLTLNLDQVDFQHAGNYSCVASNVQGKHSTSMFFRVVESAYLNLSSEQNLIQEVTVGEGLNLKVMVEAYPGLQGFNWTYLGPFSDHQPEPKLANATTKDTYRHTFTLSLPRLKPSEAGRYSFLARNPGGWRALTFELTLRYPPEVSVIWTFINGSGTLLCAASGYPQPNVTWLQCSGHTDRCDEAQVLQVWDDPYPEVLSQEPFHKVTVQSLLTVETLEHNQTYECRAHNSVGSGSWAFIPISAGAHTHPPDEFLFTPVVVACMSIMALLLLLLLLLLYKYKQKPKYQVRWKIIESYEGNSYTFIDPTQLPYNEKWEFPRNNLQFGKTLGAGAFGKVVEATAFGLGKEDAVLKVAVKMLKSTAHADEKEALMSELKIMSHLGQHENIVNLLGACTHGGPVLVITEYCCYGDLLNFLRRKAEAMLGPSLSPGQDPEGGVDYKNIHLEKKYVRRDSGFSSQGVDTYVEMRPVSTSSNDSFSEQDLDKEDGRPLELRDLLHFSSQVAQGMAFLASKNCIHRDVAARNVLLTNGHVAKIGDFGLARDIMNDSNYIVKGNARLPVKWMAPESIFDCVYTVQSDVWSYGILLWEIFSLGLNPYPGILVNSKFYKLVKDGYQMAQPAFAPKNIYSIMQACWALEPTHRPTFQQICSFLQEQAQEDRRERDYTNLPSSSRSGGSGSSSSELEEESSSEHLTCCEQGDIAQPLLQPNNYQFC
# human Elastase, ELANE (gene 1991), sequence (P08246 whole entry, looked up): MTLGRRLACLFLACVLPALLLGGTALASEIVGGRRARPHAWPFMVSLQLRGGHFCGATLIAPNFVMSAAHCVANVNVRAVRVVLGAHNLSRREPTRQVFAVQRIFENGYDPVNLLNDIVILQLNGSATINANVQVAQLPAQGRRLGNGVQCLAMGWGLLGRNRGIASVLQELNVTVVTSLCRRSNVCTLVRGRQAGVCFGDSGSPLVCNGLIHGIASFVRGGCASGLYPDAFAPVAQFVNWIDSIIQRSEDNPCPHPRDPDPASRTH
# human Caspase 4 (CASP4), CASP4 (gene 837), sequence (P49662 whole entry, looked up): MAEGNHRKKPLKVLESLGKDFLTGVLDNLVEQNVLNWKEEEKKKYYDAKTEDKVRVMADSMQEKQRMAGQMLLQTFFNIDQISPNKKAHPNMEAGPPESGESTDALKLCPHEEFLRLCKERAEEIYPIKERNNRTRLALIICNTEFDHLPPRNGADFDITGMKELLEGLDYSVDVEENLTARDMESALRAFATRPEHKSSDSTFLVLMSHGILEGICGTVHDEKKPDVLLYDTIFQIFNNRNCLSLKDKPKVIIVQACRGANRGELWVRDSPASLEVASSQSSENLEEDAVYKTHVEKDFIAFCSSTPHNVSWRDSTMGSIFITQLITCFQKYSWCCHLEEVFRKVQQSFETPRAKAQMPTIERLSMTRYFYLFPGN
# human AKT serine/threonine Kinase 2 (AKT2), AKT2 (gene 208), sequence (P31751 whole entry, looked up): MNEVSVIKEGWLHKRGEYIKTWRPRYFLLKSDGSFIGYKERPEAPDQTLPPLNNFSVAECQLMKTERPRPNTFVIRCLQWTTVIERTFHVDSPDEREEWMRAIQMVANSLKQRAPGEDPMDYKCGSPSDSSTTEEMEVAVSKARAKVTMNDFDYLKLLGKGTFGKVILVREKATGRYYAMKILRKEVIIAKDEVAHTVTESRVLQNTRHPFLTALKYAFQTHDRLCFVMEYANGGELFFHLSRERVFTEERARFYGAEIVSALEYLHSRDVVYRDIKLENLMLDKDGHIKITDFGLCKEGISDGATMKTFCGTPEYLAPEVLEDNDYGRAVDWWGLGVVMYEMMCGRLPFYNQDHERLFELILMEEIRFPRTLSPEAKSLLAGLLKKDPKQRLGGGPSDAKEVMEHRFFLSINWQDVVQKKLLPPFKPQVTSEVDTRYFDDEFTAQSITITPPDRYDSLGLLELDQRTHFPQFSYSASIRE
smiles,measurement,setting,value
CCCCCCCCCCCCCCCS(=O)(=O)Oc1ccccc1,outcome,[1],inactive
same,outcome,[2],inactive
N#C[C@@H]1CC(F)(F)CN1C(=O)CNC1CC2CCC(C1)N2c1ncccn1 (some centres undefined),outcome,[3],inactive
same,outcome,[4],inactive
CC#C[C@]1(O)CC[C@H]2[C@@H]3CCC4=CC(=O)CCC4=C3[C@@H](c3ccc(N(C)C)cc3)C[C@@]21C,outcome,[1],inactive
same,AC50,[2],2.18 µM (active)
same,AC50,[5],4.97 µM (active)
Cc1cc(CCN2CCN(c3nsc4ccccc34)CC2)cc2c1NC(=O)CC2(C)C,outcome,[4],inactive
same,AC50,[5],22.2 µM (active)
O=c1c(-c2ccc(O)cc2)coc2cc(O)ccc12,outcome,[6],inactive
NC(=O)N(O)[C@@H]1C=C[C@H](Oc2cccc(Oc3ccc(F)cc3)c2)C1,outcome,[5],inactive
CCCCCCCCCCCCCC[N+](C)(C)C,outcome,[7],inactive
C[C@@H]1C[C@H]2[C@@H]3CCC4=CC(=O)C=C[C@]4(C)[C@@]3(F)[C@@H](O)C[C@]2(C)[C@@]1(O)C(=O)COP(=O)(O)O,outcome,[7],inactive
CCCOc1sc(C(=O)N2CCC(c3cc(CN)ccc3F)CC2)c(C)c1Br,AC50,[1],7.33 µM (active)
same,AC50,[5],8.81 µM (active)
CCCCCCCCOC(=O)CCCCCCCCC(=O)OCCCCCCCC,outcome,[1],inactive
CCN(CC)CCNc1ccc(CNC=O)c2sc3ccc(OC)cc3c(=O)c12,AC50,[6],6.5 µM (active)
same,AC50,[5],0.751 µM (active)
Nc1cccc2c(N)cccc12,outcome,[2],inactive
c1ccc2cc3c(ccc4ccccc43)cc2c1,outcome,[8],inactive
same,AC50,[2],46.9 µM (active)
CC(=O)NC1(c2cccc(F)c2)CCN(CC[C@@]2(c3ccc(Cl)c(Cl)c3)CN(c3ccccc3)C(=O)CO2)CC1,AC50,[2],8.58 µM (active)
same,AC50,[5],3.79 µM (active)
O=C(O)c1ccccc1C(c1ccc(O)cc1)c1ccc(O)cc1,outcome,[6],inactive
CCCCC(CC)COC(=O)CCCCC(=O)OCC(CC)CCCC (centres undefined),outcome,[1],inactive
CCCCCCCCCCCCc1ccccc1S(=O)(=O)O,AC50,[3],40.2 µM (active)
same,outcome,CDK2 (gene 1017),inactive
same,AC50,[6],17.4 µM (active)
same,AC50,[4],17.3 µM (active)
same,AC50,[2],38 µM (active)
ClC1=C(Cl)C(Cl)(Cl)C(Cl)=C1Cl,AC50,[1],16.3 µM (active)
same,outcome,[7],inactive
COCC(C)O (centres undefined),outcome,[7],inactive
CC(C)(C)CC(C)(C)c1ccc(O)c(-n2nc3ccccc3n2)c1,AC50,[1],10.6 µM (active)
CCCOC(=O)c1ccc(O)cc1,outcome,[4],inactive
COCC(C)OCC(C)O (centres undefined),outcome,[6],inactive
same,outcome,[4],inactive
CCCCC(CC)COC(=O)CCCCC(=O)OCc1ccccc1 (centres undefined),outcome,[5],inactive
C=C(C)C(=O)OCCC(F)(F)C(F)(F)C(F)(F)C(F)(F)C(F)(F)C(F)(F)F,AC50,[8],1.96 µM (active)
O=C(O)Cc1cc(I)c(Oc2cc(I)c(O)c(I)c2)c(I)c1,outcome,CDK2 (gene 1017),inactive
same,outcome,[6],inactive
same,outcome,[4],inactive
same,AC50,[1],11 µM (active)
same,AC50,[2],18.5 µM (active)
same,outcome,[7],inactive
Cc1oc(-c2ccccc2)nc1CCOc1ccc(C[C@H](Nc2ccccc2C(=O)c2ccccc2)C(=O)O)cc1,outcome,[9],inactive
same,AC50,[1],14.9 µM (active)
same,AC50,[2],10.6 µM (active)
Oc1cc2ccccc2c2ccccc12,outcome,[9],inactive
same,outcome,[8],inactive
same,AC50,[5],14.1 µM (active)
OC1CCC(C2CCCCC2)CC1 (centres undefined),outcome,[5],inactive
NC(=O)N1C(=O)C(C(=O)c2cc(Cl)cs2)c2cc(F)c(Cl)cc21 (centres undefined),AC50,[1],12.2 µM (active)
same,AC50,[2],16.9 µM (active)
